# Source: PubChem BioAssay (EPA / NIEHS)
# Results filed as inconclusive are left out. Active and inactive are the calls of the source. The calls were made as follows: active = hit-call score of the fitted dose curve at least 0.9, where 1 is the maximum; inconclusive = response in the unintended direction; inactive = score below 0.9.
# Molecular target: Androgen receptor (Homo sapiens) (UniProt P10275)
# Assay: ATG_AR_TRANS: Attagene TRANS-FACTORIAL HepG2 Assay for human Androgen Receptor (AR) (AID 2282973)
# Details: HepG2 Attagene TRANS-FACTORIAL AR reporter transcription
# Description: ATG_TRANS is a cell-based, multiplexed-readout assay that uses HepG2, a human liver cell line, with measurements taken at 24 hours after chemical dosing in a 24-well plate.ATG_AR_TRANS is one of 30 assay component(s) measured or calculated from the ATG_TRANS assay. It is designed to make measurements of mRNA induction, a form of inducible reporter, as detected with fluorescence intensity signals by Reverse transcription polymerase chain reaction (RT-PCR) and Capillary electrophoresis technology.Data from the assay component ATG_AR_TRANS was analyzed into 1 assay endpoint. This assay endpoint, ATG_AR_TRANS, was analyzed in the positive analysis fitting direction relative to DMSO as the negative control and baseline of activity. Using a type of inducible reporter, measures of mRNA for gain-of-signal activity can be used to understand the reporter gene at the transcription factor-level as they relate to the gene AR. Furthermore, this assay endpoint can be referred to as a primary readout, because this assay has produced multiple assay endpoints where this one serves a reporter gene function. To generalize the intended target to other relatable targets, this assay endpoint is annotated to the nuclear receptor intended target family, where the subfamily is steroidal.
# Human liver HepG2 cells are transiently transfected with multiple reporter transcription units (MRTUs) in 6-well plates using FuGene 6 reagent (Roche; 3 ml FuGene/1 mg DNA). The MRTU constructs are regulated by a cis-regulating element (promoter). […] A major difference between the CIS and TRANS system is that in CIS activities of endogenous TFs are measured, whereas the TRANS assay evaluates changes in activities of exogenous, chimeric NR-Gal4 proteins. […] At the end of 24 hour incubation, total RNA was isolated using TriZol reagent (Invitrogen). The isolated RNA is then reverse-transcribed using oligo(dT) primer and Mo-MLV reverse transcriptase (Invitrogen) with DNAse I (Ambion) treatment for 30 min. The one-tenth of the produced cDNA was amplified by PCR using Taq DNA polymerase (Invitrogen) and two reporter sequence-specific primers. The PCR products were fluorescently labeled by primer extension with 6-arboxyfluorescein (6-FAM) 5'-labeled reporter sequence-specific primer (2 min at 95 C, 20 s at 68 C and 10 min at 72 C) and these products were digested with 5U of HpaI (New England Biolabs) for 2h at 37 C. The fragments were purified using Qiaquick PCR columns (Qiagen), analyzed on an ABI 3130xL genetic analyzer (Applied Biosystems) with peak positions identified by using a set of X-rhodamine (ROX)-labeled MapMarker1000 molecular weight standards (BioVentures). The raw capillary electrophoresis data was processed using Attagraph software (Attagene).
# Chain of Androgen receptor (Homo sapiens) (P10275 whole entry, looked up): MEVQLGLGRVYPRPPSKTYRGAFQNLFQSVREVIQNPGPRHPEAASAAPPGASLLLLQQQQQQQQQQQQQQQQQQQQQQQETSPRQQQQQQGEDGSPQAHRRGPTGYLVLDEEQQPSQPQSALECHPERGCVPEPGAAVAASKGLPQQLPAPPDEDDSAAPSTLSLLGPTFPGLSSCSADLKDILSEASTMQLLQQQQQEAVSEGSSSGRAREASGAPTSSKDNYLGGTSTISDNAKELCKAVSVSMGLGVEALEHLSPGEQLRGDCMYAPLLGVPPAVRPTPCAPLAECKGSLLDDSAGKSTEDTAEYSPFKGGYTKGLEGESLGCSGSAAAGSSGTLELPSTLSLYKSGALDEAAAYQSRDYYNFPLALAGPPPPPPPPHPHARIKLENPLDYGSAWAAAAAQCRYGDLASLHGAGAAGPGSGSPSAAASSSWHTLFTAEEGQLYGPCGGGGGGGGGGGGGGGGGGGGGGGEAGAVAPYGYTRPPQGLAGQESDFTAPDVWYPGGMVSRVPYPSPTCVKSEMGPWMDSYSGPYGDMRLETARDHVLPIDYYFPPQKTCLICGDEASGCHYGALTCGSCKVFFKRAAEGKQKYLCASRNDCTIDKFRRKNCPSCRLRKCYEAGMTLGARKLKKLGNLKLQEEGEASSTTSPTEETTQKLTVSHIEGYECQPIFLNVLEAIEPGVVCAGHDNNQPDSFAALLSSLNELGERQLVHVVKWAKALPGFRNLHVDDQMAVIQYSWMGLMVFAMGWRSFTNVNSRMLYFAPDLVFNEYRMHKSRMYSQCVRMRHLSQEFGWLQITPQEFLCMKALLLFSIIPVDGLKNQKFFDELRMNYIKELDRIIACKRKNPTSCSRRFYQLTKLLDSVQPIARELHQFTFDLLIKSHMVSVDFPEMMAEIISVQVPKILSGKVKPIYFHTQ
row,SMILES,outcome
1,Cc1nc(-c2ccc3c(c2)CCN(CCC2CCC(NC(=O)/C=C/c4ccc(F)cc4)CC2)CC3)no1 (stereo not given),inactive
2,C=CC(=O)OCCN(CC)CC,inactive
3,CC1COCc2cc3c(cc21)C(C)(C)C(C)C3(C)C (stereo not given),inactive
4,O=c1cc(-c2ccccc2)oc2cc(O)cc(O)c12,inactive
5,CC1(C)CCC(C)(C)c2cc(C(=O)Nc3ccc(C(=O)O)cc3)ccc21,inactive
6,CCC(C)NC(N)=O (stereo not given),inactive
7,C=CC(=O)OCC(F)(F)C(F)(F)C(F)(F)C(F)(F)C(F)(F)C(F)(F)C(F)(F)F,inactive
8,CCC(CC)CO,inactive
9,NNC(=O)c1cccc(C(=O)NN)c1,inactive
10,O=S(=O)(O)C(F)(F)C(F)(F)C(F)(F)C(F)(F)C(F)(F)C(F)(F)C(F)(F)F,inactive
11,[Co],inactive
12,O=C(CCCCCCCCc1cccnc1)N1CCC(C=C(c2ccccc2)c2ccccc2)CC1,inactive
13,OCC(O)CC(F)(F)C(F)(F)C(F)(F)C(F)(F)C(F)(F)C(F)(F)C(F)(F)C(F)(F)F (stereo not given),inactive
14,CCCCCCCC(=O)OCCCCCC,inactive
15,c1ccc2[nH]c(-c3cscn3)nc2c1,inactive
16,N#CSCSc1nc2ccccc2s1,inactive
17,COC(=O)CSc1cc(N=c2sc(=O)n3n2CCCC3)c(F)cc1Cl,inactive
18,COc1cc(-c2nc(NC(=O)c3cc4cc(C)cc(C)c4n3CC(=O)O)sc2CCC2CCCCC2)c(OC)cc1Cl,inactive
19,CN(C)CCOC(c1ccccc1)c1ccccc1,inactive
20,Oc1ccc2c(c1)-c1ccccc1C2,inactive

row,SMILES,outcome
1,CN(C)c1ccc(C(=C2C=CC(=[N+](C)C)C=C2)c2ccc(N(C)C)cc2)cc1,inactive
2,CC=CCO,inactive
3,NC(C(F)(F)F)C(F)(F)F,inactive
4,OC[C@H]1O[C@@H](O[C@H]2[C@H](O)[C@@H](O)[C@H](O)O[C@@H]2CO)[C@H](O)[C@@H](O)[C@H]1O,inactive
5,O=c1c(-c2ccc(O)cc2)coc2cc(O)cc(O)c12,inactive
6,FC(OC(F)(F)C(F)(F)C(F)(F)F)C(F)(F)F (stereo not given),inactive
7,C=C(C)C(=O)OCC(F)(F)C(F)(F)C(F)(F)F,inactive
8,N#Cc1cc(I)c(O)c(I)c1,inactive
9,COc1ccc(C(=O)c2ccccc2)c(O)c1,inactive
10,C=CCOCC(O)CCl (stereo not given),inactive
11,CCN(CC)c1ccc2c(c1)Oc1cc(N(CC)CC)ccc1C21OC(=O)c2ccccc21,inactive
12,COCCOCCOCCOCCOC,inactive
13,Clc1cccnc1,inactive
14,COCC(C)OCC(C)O (stereo not given),inactive
15,CC(C)(c1ccc(O)cc1)c1ccc(O)cc1,inactive
16,Fc1ccccc1[C@@H](F)COC1CCC(Nc2ncnc3[nH]ncc23)CC1 (stereo not given in full),inactive
17,C[N+](C)(C)CCCNS(=O)(=O)C(F)(F)C(F)(F)C(F)(F)C(F)(F)C(F)(F)C(F)(F)C(F)(F)C(F)(F)F,inactive
18,CCCC1CCOC(C)S1 (stereo not given),inactive
19,Cc1ccc(C)c2ccccc12,inactive
20,C=C(C)[C@@H]1CC=C(C)C(=O)C1,inactive
